Results taken from PubChem BioAssay AID434970 (Sanford-Burnham Center for Chemical Genomics, 2010).
Out of some 11,000 compounds screened, about 310 (2.8%) were called active. The sample holds actives, similar compounds and a random draw of the others, so the mix is not that of the screen. Cut-off read from the data, not from the text of the source: active = activity change below about -85%; inactive = the rest.

Tested on: intestinal alkaline phosphatase [Mus musculus]
Test: mouse intestinal phosphatase enzyme activation – biochemical, luminescence, single concentration, confirmation (AID 434970)
Details: purified mouse IAP, CDP-Star luminescence, 30 min, at 10 µM; activation factor: measured here: IAP activation factor, stronger effect = higher value; activity change, negative = activation: stronger effect = lower value

Structure (SMILES)	activation factor	activity change, negative = activation
Cc1ccc(SCc2nc3ccccc3n2CC(=O)Nc2ccccc2)cc1	1.56	-56% (inactive)
CCOc1ccc(N2CC(C(=O)NCCCN3CCOCC3)CC2=O)cc1 (stereo not given)	0.917	8.3% (inactive)
CCC(NC(=O)Nc1cc(OC)c(OC)c(OC)c1)(C(F)(F)F)C(F)(F)F	1.8	-80.2% (inactive)
CCCCSCCCNC(=O)Nc1ccc(C)c(C)c1	1.25	-24.7% (inactive)
COc1ccc(C2/C=C\CN(C(=O)c3ccccc3)CC(=O)N2Cc2cccc(F)c2)cc1 (stereo not given)	1.01	-1.35% (inactive)
Cc1ccc(NC(=S)NC(NC(=O)c2ccccc2C)C(Cl)(Cl)Cl)c(C)c1 (stereo not given)	3.11	-211% (active)
Cc1cc(Cl)cc(C)c1OCC(=O)O	1.06	-5.8% (inactive)
O=C(Nc1ccccc1-c1ccccc1)NC1CC2CCCC(C1)N2Cc1ccc(F)cc1 (stereo not given)	3.7	-270% (active)
COc1ccc(C2NCCO2)cc1OC (stereo not given)	0.954	4.65% (inactive)
CN(Cc1ccccc1)C(=O)Cn1cccc1C(=O)c1ccccc1	1.13	-13.4% (inactive)
C=CCn1cc(CN2CCC(C(=O)Nc3cccc(-c4cccc(Cl)c4)c3)CC2)c(C)n1	3.74	-274% (active)
CC1CCCC(NC(=S)Nc2ccc(SC(F)F)cc2)C1C (stereo not given)	2.09	-109% (active)
CCOC(=O)N1CCN(S(=O)(=O)c2ccc3c(c2)SCC(=O)N3)CC1	1.06	-6.25% (inactive)
Cc1cccc(CCNC(=O)CCc2c(C)nc3ncnn3c2C)c1	0.906	9.35% (inactive)
NC1=NC2(CCCCC2)N(c2ccc(F)cc2)C(N)=N1	0.95	4.95% (inactive)
CC(=O)Nc1ccc(C(=O)OCC(=O)NC(=O)NC2CCCCC2)cc1	0.997	0.3% (inactive)
Cc1cc(C)c2nc(C(F)(F)F)nc(NCCCN3CCCC3=O)c2c1	0.947	5.35% (inactive)
CCOC(=O)c1ccc(NC(=O)NC2CCN(CC(=O)NCc3ccc4c(c3)OCO4)CC2)cc1	1.61	-60.6% (inactive)
O=S(=O)(NCc1cccs1)c1cccc(S(=O)(=O)N2CCCCC2)c1	0.903	9.65% (inactive)
Cc1ccc(CNC(=S)NC2CCC(C(C)(C)C)CC2)cc1 (stereo not given)	2	-99.9% (active)
Cc1c(Cl)cccc1NC(=S)NCCC(c1ccccc1)c1ccccc1	4.75	-375% (active)
CC1CCCCC1NC(=S)Nc1ccc(SC(F)F)cc1 (stereo not given)	1.52	-51.8% (inactive)
CCN(CC)S(=O)(=O)c1cccc(-c2nnc(SCC(=O)c3cc(C)n(C)c3C)o2)c1	0.772	22.8% (inactive)
CCC(C)OC(=O)c1cc(C)nc2c(Br)cc(Br)cc12 (stereo not given)	1.02	-2% (inactive)
CC(C)CCNC(=O)Nc1ccc2c(c1)N(C)C(=O)CS2	1.53	-52.8% (inactive)
